A3A deaminase: inhibitors of human APOBEC3A DNA deaminase | recombinant A3A, FAM/TAMRA ssDNA deamination fluorescence | inhibition, % at 20 µM | hit rate 0.41% among 330,000 | AID 493011;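 active = at least 40% inhibition at 20 µM here, with at most 30% in a related deaminase screen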;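 note: plate controls were A3A with DMSO for no effect and wells lacking A3A enzyme for full effect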
Target sequence (P31941 whole entry, looked up): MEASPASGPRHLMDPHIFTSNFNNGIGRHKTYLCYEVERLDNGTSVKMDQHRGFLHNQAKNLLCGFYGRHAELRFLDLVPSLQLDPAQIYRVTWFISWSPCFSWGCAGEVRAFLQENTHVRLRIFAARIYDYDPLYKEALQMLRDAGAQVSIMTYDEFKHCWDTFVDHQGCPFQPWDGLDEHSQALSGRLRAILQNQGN
PfG6PD inh: PfG6PD (Plasmodium falciparum) enzyme inhibition; PfGluPho enzyme, NADPH resazurin-diaphorase fluorescence; inhibition, % at 20 µM; hit rate 0.78% among 350,000;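 active = inhibition reaching at least a set limit at 20 µM in the primary screen, cut at about 59% in these data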;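 note: 0% = DMSO wells with substrate and 100% = DMSO wells lacking glucose-6-phosphate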
H9c2 TAG inh: inhibitors of triacylglycerol accumulation; H9c2 cells, Nile Red lipid (TAG) fluorescence; cells loaded with 200 µM oleic acid; inhibition, % at 12.5 µM; hit rate 0.66% among 230,000; AID 651582;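 active = pattern-corrected inhibition of lipid staining of at least 50% with the nuclear-stain viability signal not falling by more than 50%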;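 note: 0% = DMSO wells and 100% = triacsin C control wells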
NadD inh: blocks S. aureus nicotinate mononucleotide adenylyltransferase; purified NadD enzyme, colorimetric absorbance read-out; inhibition, % at 20 µM; hit rate 0.78% among 360,000; AID 602399; in the data active = inhibition above about 26%
Cardio protect: myocardial damage modulation in H9c2 cells; protection from H2O2 cell death, % at 20 µM; AID 588492; hit rate 0.63% among 360,000; H9c2 cardiomyocytes, H2O2 injury protection, ATPLite, 2 h;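 active = compounds giving at least 50% protection of heart cells from peroxide-induced death in the single-dose screen, raw or plate-pattern-corrected value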;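 note: 0% = DMSO wells with peroxide and 100% = DMSO wells without peroxide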
APOBEC3G inh: blocks human APOBEC3G single-stranded DNA deamination; Q9HC16; recombinant A3G, ssDNA deamination FAM/TAMRA fluorescence; inhibition, % at 20 µM; hit rate 0.28% among 330,000; AID 493012;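 active = inhibition of at least 40% at 20 µM, with no more than 30% in the related APOBEC3A deaminase screen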;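 note: plate controls were DMSO wells with A3G for no effect and wells lacking A3G enzyme for full effect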
Target sequence (Q9HC16 whole entry, looked up): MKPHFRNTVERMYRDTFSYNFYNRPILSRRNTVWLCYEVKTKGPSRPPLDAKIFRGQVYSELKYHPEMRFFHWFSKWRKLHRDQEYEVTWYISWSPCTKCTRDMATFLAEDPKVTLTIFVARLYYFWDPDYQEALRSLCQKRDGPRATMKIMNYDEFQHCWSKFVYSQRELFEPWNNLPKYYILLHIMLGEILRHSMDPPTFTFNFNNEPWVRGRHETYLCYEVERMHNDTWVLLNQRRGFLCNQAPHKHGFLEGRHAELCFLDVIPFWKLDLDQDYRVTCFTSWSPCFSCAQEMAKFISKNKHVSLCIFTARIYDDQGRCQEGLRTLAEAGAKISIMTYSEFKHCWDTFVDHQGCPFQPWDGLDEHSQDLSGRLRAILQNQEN
PfGluPho conf: confirmation of Plasmodium falciparum G6PD inhibitors. shares compounds with PfG6PD inh. recombinant PfGluPho, NADPH-diaphorase-resazurin fluorescence. inhibition, % at 20 µM. hit rate 34% among 2,400. AID 504753;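 active = inhibition of at least 50% at 20 µM in any single replicate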;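 note: 0% = DMSO with substrate and 100% = DMSO lacking glucose-6-phosphate substrate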
NadD inh conf: NadD (S. aureus) inhibition, single concentration confirmation; shares compounds with NadD inh; purified S. aureus NadD, colorimetric enzyme assay; inhibition, % at 20 µM; hit rate 13% among 2,000; AID 624309; in the data active = inhibition mostly above about 42%, no sharp cut-off; inactive = mostly below about 42%
H9c2 TAG conf: confirmation of triacylglycerol accumulation inhibitors; shares compounds with H9c2 TAG inh; H9c2 lipid accumulation, Nile Red fluorescence; cells loaded with 200 µM oleic acid; inhibition, % at 12.5 µM; hit rate 71% among 990;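 active = mean inhibition across replicates of 40% or more; inactive = mean inhibition below 40%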;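 note: plate controls were DMSO only wells for no effect and Triacsin C treated wells for full effect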
* hit, by the source's call; . = not tested or not shown. Rows were chosen to be rich in hits. Some 2.9% of all compounds tested hit in one or more screens of this group.

SMILES | A3A deaminase | PfG6PD inh | H9c2 TAG inh | NadD inh | Cardio protect | APOBEC3G inh | NadD inh conf | others
Cc1cc(Nc2ccc(C)c(Cl)c2)nc(N2CCOCC2)n1 | 0.1 | 65.8* | 71.6* | -10.3 | -1.1 | -1.2 | . | PfGluPho conf=7.6;H9c2 TAG conf=41.3*
C=C(CN(C)C)C(=O)c1cc(C)ccc1C | . | 79.2* | 20.2 | 31.6* | -18.0 | . | 45.6 | PfGluPho conf=47.2
O=C(c1cc2ccccc2o1)N1CCN(C/C=C/c2ccccc2)CC1 | -2.9 | -5.0 | -6.2 | -4.2 | -11.9 | -7.9 | .
COC(=O)CN1C2=NCCCN2c2ccccc21 | 1.1 | 0.6 | 8.1 | 9.6 | 3.7 | -9.5 | .
O=[N+]([O-])c1ccccc1/C=C/C=N/Nc1ccc(S(=O)(=O)Nc2ccc(Cl)cc2)cc1[N+](=O)[O-] | 1.7 | -11.2 | 58.1* | 26.0* | -14.6 | 1.7 | 2.1 | H9c2 TAG conf=52.0*
O=S(=O)(Nc1nccs1)c1ccc(Nc2nnc(-c3ccccc3)c3ccccc23)cc1 | 2.2 | -10.4 | . | 64.2* | -8.0 | -0.2 | 61.9*
Cn1c(=O)c(C(=O)CN2CCCc3ccccc32)c(N)n(Cc2ccccc2)c1=O | -3.5 | -0.5 | 0.4 | 17.6 | -2.0 | -3.3 | .
Cc1ccc(CNc2ccc3c(c2)OCO3)cc1 | . | 40.0 | . | 11.9 | -14.8 | . | .
Cc1ccc(CNC(=O)c2cc3c(=O)n4ccccc4nc3n(Cc3ccco3)c2=N)cc1 | 1.1 | 29.5 | 7.0 | 40.5* | -13.3 | -3.3 | 32.4
CCOC(=O)c1cc(-c2ccccc2)sc1NC(=O)C(C)N1C(=O)NC(C)(c2ccc(Cl)cc2)C1=O (stereo unspecified) | 1.5 | 16.8 | 75.6* | 30.0* | 4.9 | 18.6 | -7.7 | H9c2 TAG conf=76.4*
CCN(CC)CCOCCn1c(C)ccc1C | . | -0.1 | -0.9 | 1.0 | 9.2 | . | .
Cc1ccc(-c2cc(C(F)F)n3ncc(C(=O)Nc4c(C)nn(Cc5c(Cl)cccc5Cl)c4C)c3n2)cc1 | 0.3 | -0.6 | 89.5* | 32.4* | 7.7 | -5.4 | -0.5 | H9c2 TAG conf=46.9*
COc1ccccc1N(CC(=O)NCCSCc1cccc(C)c1)S(=O)(=O)c1ccccc1 | -2.7 | 7.4 | -9.0 | -7.4 | 6.4 | -2.7 | .
COc1ccc2c(C=O)cn(C)c2c1 | 1.9 | 13.7 | 15.3 | -0.9 | 1.9 | -7.5 | .
CC(C)n1cc(/C=N\NC(=O)c2cc3c(ccc4ccccc43)o2)c2ccccc21 | . | 5.2 | . | 32.9* | 9.0 | . | 2.3
Cc1ccccc1NC(=O)Cc1nc(COC(=O)C(NC(=O)c2ccccc2C)C(C)C)cs1 (stereo unspecified) | -4.6 | 1.7 | 9.2 | -5.5 | 4.5 | -9.6 | .
COc1ccc(C2=NN(C(=O)CSc3nc(=O)n4cccc(C)c4n3)C(c3ccc(C)cc3)C2)cc1 (stereo unspecified) | -0.1 | -5.8 | 18.1 | 36.3* | -2.1 | -3.8 | 9.4
CCN(CC)c1ccc(/C=C2\CCC(/C=C(/C#N)C(=O)Nc3ccccc3F)=C2N2CCOCC2)cc1 | . | 70.0* | 90.8* | 25.3 | -5.4 | . | . | PfGluPho conf=-14.3;H9c2 TAG conf=65.0*
CCN(CC)C(=O)Cn1cc(C(=O)C(=O)NCCc2c[nH]c3ccccc23)c2ccccc21 | -1.9 | 3.9 | . | -4.9 | 0.5 | -1.7 | .
COc1ccccc1/C=C/C=C1N=C(/C=C/c2ccc(Cl)cc2)OC/1=O | -0.7 | -2.6 | . | 31.9* | -1.0 | -0.3 | -2.6
Cc1cc2cc(CNC(=O)c3ccc(C)c([N+](=O)[O-])c3)ccc2[nH]1 | -4.3 | 10.8 | 18.2 | 22.5 | 0.5 | -4.2 | .
Cc1cccn2c(=O)c3cc(C(=O)NC4CCCC4)c(=N)n(C4CCCC4)c3nc12 | 1.0 | 81.8* | 51.4* | 7.6 | -20.5 | -1.4 | . | PfGluPho conf=22.9;H9c2 TAG conf=44.2*
COc1ccc([C@H]2C(C#N)=C([S-])N[C@](C)(O)[C@@H]2[n+]2ccccc2)cc1 | . | 69.3* | 5.4 | 44.8* | 6.8 | . | 38.7 | PfGluPho conf=37.7
Cc1cccc(C)c1NC(=O)c1csc([C@@H]2O[C@H](CO)[C@H](O)[C@H](O)[C@H]2O)n1 | . | . | 38.4 | -6.9 | 5.3 | . | .
FC(F)(F)c1nnc(-c2ccccc2)nc1Sc1ccc(Cl)cc1 | -2.4 | 7.4 | -14.0 | 32.8* | -2.1 | -6.9 | -2.9
SMILES | A3A deaminase | PfG6PD inh | H9c2 TAG inh | NadD inh | Cardio protect | APOBEC3G inh | NadD inh conf | others
COc1ccc(CCN2C(=O)COc3ccccc3C2C(=O)Nc2c(C)cccc2C)cc1OC (stereo unspecified) | . | . | . | 2.0 | . | . | .
Cc1ccc(NC(=O)C2(NC(=O)c3ccccn3)CCCCC2)cc1Br | -1.9 | 42.8 | . | 8.9 | -3.5 | -9.0 | .
COc1ccc(OC)c(-n2c(=S)[nH]c3c(sc(=S)n3-c3ccccc3C)c2=O)c1 | -1.0 | 43.0 | -3.6 | 14.3 | 6.6 | -5.3 | .
CN(C)S(=O)(=O)c1cccc(C(=O)Nc2n[nH]c(C(F)(F)F)n2)c1 | -3.1 | 0.4 | . | -0.7 | -6.6 | -8.4 | .
COc1ccc(-c2ccc3[nH]c4c(c3c2)CCN2C(=O)[C@@H]([C@H](C)O)[C@@H](N(C)C(=O)Nc3cc(Cl)cc(Cl)c3)C[C@@H]42)cc1 | . | 15.9 | 62.2* | 30.6* | -20.3 | . | 23.4 | H9c2 TAG conf=63.2*
O=C(Nc1ccc(-c2csc(Nc3ccc(Cl)cc3)n2)cc1)c1cc([N+](=O)[O-])cc(C(F)(F)F)c1 | 6.3 | 9.4 | 50.8* | 43.1* | -7.1 | 5.1 | 7.9 | H9c2 TAG conf=57.4*
Cc1ccc(C(C)(C)C)cc1S(=O)(=O)N1CCC(C(=O)N2CCN(c3ccc(O)cc3)CC2)CC1 | -3.3 | 55.2 | -37.1 | 67.0* | -14.0 | 11.6 | 17.1
O=C(Nc1ccccc1)c1nc[nH]c1C(=O)NCCN(CCNC(=O)c1[nH]cnc1C(=O)Nc1ccccc1)CCNC(=O)c1[nH]cnc1C(=O)Nc1ccccc1 | -4.1 | 5.0 | 115.6 | 56.7* | 31.2 | -9.5 | 4.3
COc1ccc(N2C(=O)/C(=C\c3ccco3)N=C2SCC(=O)NC(C)(C)C)cc1Cl | 1.9 | -2.7 | . | 30.6* | 3.2 | -2.8 | 11.8
CCN1C(=O)CC(c2ccccc2)N(C2CCCC2)c2nc(Nc3ccc(C(=O)NC4CCN(C)CC4)cc3OC)ncc21 (stereo unspecified) | -0.7 | 17.0 | 36.5 | 1.0 | -12.0 | -7.6 | .
COC(=O)c1ccc(NC(=O)COc2ccc(C3C(C#N)=C(N)Oc4c3ccc3ccccc43)cc2OC)cc1 (stereo unspecified) | -3.1 | 0.6 | 50.4* | 51.1* | 0.4 | -7.3 | 29.3 | H9c2 TAG conf=24.0
COc1ccccc1/C=N\NC(=O)c1c(C)nc2ccc(Cl)cn12 | -6.3 | 49.4 | 1.4 | -3.5 | 7.8 | -6.2 | . | PfGluPho conf=23.4
Nn1c(Cc2ccccc2F)n[nH]c1=S | -4.0 | 31.7 | -16.6 | 1.8 | 2.9 | 12.4 | .
CC(=O)Nc1ccc(NC(=O)C2(C)Cc3c(-c4cccc(C(N)=O)c4)ccnc3O2)cc1 (stereo unspecified) | . | . | 3.4 | 2.4 | 8.3 | . | .
O=C(O)CSc1nc2sc3c(c2c(=O)n1-c1ccccc1)CCC3 | 10.6 | -15.2 | 8.5 | 1.2 | 4.9 | -3.8 | .
COc1cc(C#Cc2c(-c3cncn3C)n(C)c3ccc(-c4cnc(N5CCOCC5)nc4)cc23)cc(OC)c1 | 0.0 | 11.5 | 72.9* | 45.1* | 9.2 | -5.8 | 18.7 | H9c2 TAG conf=65.0*

Screening results (PubChem BioAssay)
